Out of some 360,000 compounds screened, about 9,100 (2.5%) were called active. Another 4% or so got no clear call; they are omitted. No stated cut-off is given here; in the data, active means max response below about -50%; inconclusive means no clear call, values can overlap the other calls; inactive means above that. What follows is part of a selection rich in actives, with near analogues and random picks from the rest.
biological target: D(3) dopamine receptor (Homo sapiens) (UniProt P35462); assay: qHTS of D3 Dopamine Receptor Antagonist: qHTS; conditions: D3R cells, DiscoveRx beta-arrestin luminescence, antagonist mode; active compounds read low
Sequence (P35462 whole entry, looked up): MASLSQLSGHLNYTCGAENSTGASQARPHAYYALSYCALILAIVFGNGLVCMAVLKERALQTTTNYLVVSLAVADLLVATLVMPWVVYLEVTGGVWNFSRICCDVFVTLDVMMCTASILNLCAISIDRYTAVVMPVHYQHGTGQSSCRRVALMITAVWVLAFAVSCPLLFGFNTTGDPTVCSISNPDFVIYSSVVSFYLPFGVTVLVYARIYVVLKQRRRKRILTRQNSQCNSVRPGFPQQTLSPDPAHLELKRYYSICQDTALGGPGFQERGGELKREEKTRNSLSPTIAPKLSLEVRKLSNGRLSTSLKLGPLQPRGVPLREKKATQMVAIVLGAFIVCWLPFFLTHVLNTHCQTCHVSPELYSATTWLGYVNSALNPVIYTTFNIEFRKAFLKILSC
Method in brief: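 Cells expressing the human receptor were seeded at 1500 cells/well, incubated overnight at 37 degrees C in 5% CO2, then exposed to library compounds with dopamine controls for 90 minutes at 37 degrees C before luminescent detection.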
On the % scale 0 is the no-effect control and ±100 the full control effect.

Max response, negative = inhibition, inactive:
CCC1OC(C2CC2)CC2=C1C(=O)OC(C)(C)O2 (stereo unspecified) 14.7%
Cc1ccc(Sc2cc(C(=O)c3ccccc3C(=O)O)ccc2[N+](=O)[O-])cc1 -21.4%
Cc1cc(C)cc(NC(=O)C2CCCN2S(=O)(=O)c2cccc3cccnc23)c1 (stereo unspecified) -1.4%
COc1ccccc1N1CCN(CC(=O)NC(=O)NCc2ccco2)CC1 -22.2%
C[C@H](NS(=O)(=O)c1ccc(Cl)cc1)C(=O)OCC(=O)N1CCOCC1 -16.5%
OCCC1CN(Cc2ccc(Oc3ncccn3)cc2)CCN1CCc1ccccc1 (stereo unspecified) -10.3%
O=C(COC(=O)c1ccc(S(=O)(=O)N2CCCCCC2)cc1)Nc1ccccc1C(F)(F)F -1.68%
CCOC(=O)N1CCN(C(=O)C[C@@H]2C[C@@]3(C(=O)OC)CCCCC=C3N(CCC3=CCCCC3)C2=O)CC1 18.8%
CC1(C(=O)NCc2ccc3c(c2)OCO3)CCN1CCc1ccccc1 (stereo unspecified) -10.3%
CN(C)C(=O)c1cccc(-c2cnc3c(NC=O)cc(-c4ccc(C(=O)N5CCOCC5)cc4)cn23)c1 -15.4%
COc1cccc(CNc2nc(NCc3ccccc3OC)nc3ccsc23)c1 31.6%
CCOCCC(=O)Nc1ccc2c(c1)c(=O)n(C)n2-c1ccc2ccccc2c1 -26.6%
O=C(Nc1ccc(N2CCOCC2)cc1)c1cccc2c(-c3ccc(F)c(F)c3)coc12 -14.5%
COc1ccc(C(=O)OCC(=O)Nc2cc(C)on2)cc1F 9.93%
COc1cc(NS(=O)(=O)c2ccc3ccccc3c2)c2ncccc2c1 -25.7%
CC(=O)NCc1ccc(S(=O)(=O)NC2CCN(Cc3ccccc3)CC2)cc1 -11.1%
CC(C)(C)N1C(=O)c2c(C(=O)OCc3ccccc3)[nH]c(-c3ccccc3)c2C1=O -3.03%
COc1ccc(C(CNC(=O)c2cccnc2SC)N2CCOCC2)cc1 (stereo unspecified) -18.5%
COc1ccc(CNC(=O)c2c(C)cc(=O)oc2C)cc1OC 2.8%
Nc1[nH]c(C(=O)c2ccccc2)c(-c2ccncc2)c1C(=O)NCc1cccc2ccccc12 -9.51%
CCN(CC)CCNC(=O)c1ccc(NC(=O)c2cc(-c3ccncc3)nc3ccccc23)cc1 -11%
Cc1ccc(S(=O)(=O)N2C[C@H]3n4c(=O)ccc(=O)n4C[C@H](OC(=O)NC4CCCC4)[C@@]3(O)C2)cc1 10.7%
Cc1nccn1-c1ccc(NC(=O)[C@H]2O[C@@H](n3cnc4c(N)ncnc43)[C@H](O)[C@@H]2O)cc1 9.64%
Cc1ccc2nc(-c3ccco3)c(Cc3cccc(Cl)c3)n2c1 -5.94%
CC1C(=O)N(Cc2cn(CC3CCCCC3)nn2)CCS(=O)(=O)N1Cc1ccc(-c2cccc(N(C)C)c2)cc1 (stereo unspecified) 0%
O=c1c2c3c(sc2n(CCN2CCCC2)c(=O)n1Cc1ccccc1)CCCCC3 -21.9%
CC(C)[C@H](NC(=O)OCc1ccccc1)C(=O)OCc1ccccc1 -14.6%
O=C1c2ccccc2-c2ccccc2NC1O (stereo unspecified) 0%
CCCCN1C[C@H](c2ccc(Br)cc2)[C@@H](CC(=O)Nc2ccc(Br)cc2)C1=O 24.8%
CC1(C(=O)NS(=O)(=O)c2cccc(OC(F)F)c2)CCN1C(=O)C1CC1 (stereo unspecified) -9.73%
CCn1c(COc2ccc(OC)cc2)nnc1SCC(=O)Nc1cc(OC)ccc1OC 5.77%
O=C1NC[C@H](Cc2ccc(O)cc2)N(C[C@H]2CCCN2C[C@H](Cc2ccccc2)N2C[C@H](Cc3ccccc3)N(CCc3ccccc3)C(=O)C2=O)C1=O -27.9%
CN1CCN(CCCNC(=O)c2cc3c(=O)oc4ccccc4c3s2)CC1 0%
Cc1cccc(N(CC(=O)N2CCCC2)S(C)(=O)=O)c1C -2.72%
O=C(c1cc(C(=O)N2CCN(c3ccc(F)cc3)CC2)cc([N+](=O)[O-])c1)N1CCN(c2ccc(F)cc2)CC1 -2.24%
CC1(C(=O)NS(=O)(=O)c2cccc(F)c2)CCN1C(=O)c1cccc2ccccc12 (stereo unspecified) -11.4%
CC[C@]1(C(=O)OC)[C@H]2C(=O)N(Cc3ccccc3)C(=O)[C@H]2[C@H]2CN=C(SCc3ccc(Cl)cc3)N21 -3.9%
CC(=O)NC(c1cccc(F)c1)c1nc(-c2cccc(F)c2)cs1 (stereo unspecified) 2.77%
COC(=O)COc1ccc(S(=O)(=O)N2CCOCC2)cc1 20.2%
CC(=O)NC1CC2CCCC(C1)N2CC(=O)Nc1ccccc1 (stereo unspecified) -23%
NC(=O)CSc1nnc(-c2cccc(S(=O)(=O)N3CCOCC3)c2)o1 -19.7%
Cc1cccc(OCC(O)CN2CCN(S(=O)(=O)c3ccc(C)cc3C)CC2)c1 (stereo unspecified) -9.79%
CC(=O)Nc1cccc(OCC(=O)/C=C2\N(C)c3ccccc3C2(C)C)c1 12.1%
Cc1ccccc1S(=O)(=O)NC(=O)C1(C)CCN1C(=O)C1(c2ccccc2)CCCC1 (stereo unspecified) 15.6%
CC1(C)OC(=O)C2=C(C[C@@H](C3CCCC3)O[C@@H]2c2ccc(Cl)cc2)O1 0.96%
CCOC(=O)N1CCN(C(=O)c2ccccc2N(Cc2ccccc2)S(=O)(=O)c2ccc(OC)cc2)CC1 -17.6%
O=C(NCC1CCN(Cc2ccccc2Cl)CC1)Nc1cccc(Cl)c1 -29.8%
Cc1cccc(N2CCN(C(=O)c3cc4c(=O)[nH]c5ccccc5c4n3C)CC2)c1C 2.48%
CCc1cccc(C)c1NC(=O)COC(=O)CC1CCCC1 -10.7%
CN1CCn2cnc(C(=O)NCC(=O)OC(C)(C)C)c2C1=O -5.8%
C[C@@H]1CN([C@@H](C)CO)C(=O)CCCn2nncc2CO[C@H]1CN(C)Cc1ccc(C(F)(F)F)cc1 20.1%
CC1CSc2nnc(CCc3ccccc3)n21 (stereo unspecified) -21.1%
COc1ccc(C(=NN)c2ccc(OC)cc2)cc1 -10.2%
COc1ccc(OCCCC(=O)Oc2ccc(OC)cc2)cc1 12.3%
COc1ccc(C2CC(c3cccc(OC)c3)=NN2c2ccc(S(N)(=O)=O)cc2)cc1 (stereo unspecified) 17.8%
CCOC(=O)c1cc(-c2sc(NC(=O)c3ccccc3)nc2C)n(-c2ccc(Br)cc2)n1 24%
CC1CN(C(=O)CCC(=O)NCc2cccnc2)c2ccccc2O1 (stereo unspecified) -17.6%
COc1cccc(-c2cc3nc(NCCOc4ccccc4Cl)n(C)c(=O)c3s2)c1 18.3%
Cc1ccc(S(=O)(=O)N2CCC(=O)N([C@H](COCc3ccccc3)Cc3ccccc3)CC2)cc1 -4.09%
CNC(=O)C1CN(C(=O)c2cccc(S(=O)(=O)N3CCc4ccccc43)c2)c2ccccc2O1 (stereo unspecified) -27.2%
COc1cc(COCC(O)CN2CCN(Cc3ccc4c(c3)OCO4)CC2)cc(OC)c1OC (stereo unspecified) -12.9%
COc1ccccc1CNC(=O)CN1CCC(n2cnc3cc(F)ccc32)CC1 -0.289%
CCOC(=O)c1c(C)[nH]c(C)c1C(=O)COC(=O)/C=C/c1cccc([N+](=O)[O-])c1 19.7%
COC(=O)[C@]12CCCCC=C1N(Cc1ccc(Cl)cc1Cl)C(=O)[C@H](CC(=O)NCc1cccc3ccccc13)C2 -15.1%
CCCCCNC(=O)C(c1ccc(OC)cc1)n1c(=O)c(-c2ccccc2)nc2ccccc21 (stereo unspecified) 3.45%
CN1C[C@@H](CO)O[C@@H](n2cnc3c(N4CCN(CCO)CC4)ncnc32)C1 2.48%
CCCS(=O)(=O)NC(=O)C1(C)CCCN(C(=O)c2cc(C)on2)C1 (stereo unspecified) 2.9%
COc1ncnc2c1ncn2CCCNCCN1CCOCC1 20.7%
CC1(C(=O)NS(=O)(=O)Cc2cccc(Cl)c2)CCN1C(=O)Cc1ccccc1 (stereo unspecified) -2.25%
COc1ccc(/C=C(\NC(=O)c2ccccc2)C(=O)NCCN2CCOCC2)cc1OC -3.81%
O=C(c1ccc(N2CCCC2=O)cc1)N1CCN(c2ccc(C(F)(F)F)cc2[N+](=O)[O-])CC1 29.2%
c1ccc(C(c2ccccc2)N2CCN(Cc3nnnn3C3CCCCC3)CC2)cc1 -13.5%

Max response, negative = inhibition, active:
COc1ccc(OC)c(NC(=O)CCN2CCC(C)CC2)c1 -50.8%
CC(=O)Nc1sc2c(c1C(c1cccc(F)c1)N1CCN(CCO)CC1)CCCC2 (stereo unspecified) -60.6%
Cn1c(C(=O)NCCN2CCc3ccccc3C2)cc2c(=O)[nH]c3ccccc3c21 -59.2%
O=C(CCN1CCc2ccccc2C(O)(c2ccccc2)C1)c1ccc2c(c1)OCCO2 (stereo unspecified) -73.7%
COc1ccc(Br)cc1/C=N/Nc1ccc(S(=O)(=O)Nc2ccccc2C(=O)O)cc1[N+](=O)[O-] -66%
COc1ccc(C(=O)NNC(=O)c2cnccn2)cc1[N+](=O)[O-] -63.8%
N#Cc1cccc(NC(=O)CN2CCCCCC2)c1 -64.8%
COc1ccc(CN2C3CCCC2CC(NC(=O)c2cccc(F)c2)C3)cc1 (stereo unspecified) -88.5%
CCC(O)C1CCN(Cc2cn(-c3ccc(OC)cc3)nc2-c2cccc(F)c2)CC1 (stereo unspecified) -73%
O=C(CNC(=O)c1ccccc1)Oc1ccc([N+](=O)[O-])cc1 -54.6%
COc1ccc(NC(=O)c2sccc2SCC#N)cc1 -82.3%
CCN(CC)c1ccc(/C=N/NC(=O)c2cnccn2)c(O)c1 -57.7%
CCCCN(Cc1ccccc1)C(=O)C1CCN(Cc2sccc2C)CC1 -66.6%
CCc1cccc(C)c1NC(=O)COC(=O)Cc1ccsc1 -57.7%

— PubChem BioAssay AID652054 (National Center for Advancing Translational Sciences (NCATS), 2013)
